What follows are compounds tested on Trichuris muris adult worms (assay: mean motility score (Paragon pixel variance) of adult worms (arbitrary units); higher = more motile worms, i.e. less anthelmintic effect; extreme values may be limits of the assay). Settings: 100 µM; 24 h.
How it was run: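 Adult Trichuris muris worms were collected from infected NOD SCID mice and placed one per well in 96-well plates containing 100 μL RPMI-1640 with antibiotics and drug at 100 μM (1% v/v DMSO), then incubated for 24 h at 37°C and 5% CO2. Each plate was filmed on an automated phenotyping platform, capturing 200 frames 100 ms apart. The motility score came from Paragon pixel-variance analysis and was averaged over replicate wells. Every drug was tested with three worms in three wells on three separate occasions, alongside vehicle and positive controls.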

| SMILES | mean motility score |
| --- | --- |
| CN1CCCC(n2nc(Cc3ccc(Cl)cc3)c3ccccc3c2=O)CC1.Cl (configuration not stated) [azelastine hydrochloride] | 396 |
| CCCCCCCCCCCCCCCCO [cetyl alcohol] | 1880 |
| CC(C)C(=O)Nc1ccc([N+](=O)[O-])c(C(F)(F)F)c1 [flutamide] | 113 |
| CC/C(=C(\c1ccccc1)c1ccc(OCCN(C)C)cc1)c1ccccc1 [tamoxifen] | 165 |
| Cc1ccnc2c1NC(=O)c1cccnc1N2C1CC1 [nevirapine] | 2540 |
| Clc1ccc2c(c1)C(N1CCNCC1)=Nc1ccccc1O2 [amoxapine] | 804 |
| O=C1C(O)=C([C@H]2CC[C@H](c3ccc(Cl)cc3)CC2)C(=O)c2ccccc21 [atovaquone] | 1650 |
| C[C@@H]1[C@H](O)[C@@H](C)/C=C/C=C/C=C/C=C/C=C/C=C/C=C/[C@H](O[C@@H]2O[C@H](C)[C@@H](O)[C@H](N)[C@@H]2O)C[C@@H]2O[C@](O)(C[C@@H](O)C[C@@H](O)[C@H](O)CC[C@@H](O)C[C@@H](O)CC(=O)O[C@H]1C)C[C@H](O)[C@H]2C(=O)O [amphotericin B] | 656 |
| N=C(N)NCCN1CCCCCCC1.N=C(N)NCCN1CCCCCCC1.O=S(=O)(O)O [guanethidine sulfate] | 2380 |
| C[C@@H]1C[C@H]2[C@@H]3CCC4=CC(=O)C=C[C@]4(C)[C@@]3(F)[C@@H](O)C[C@]2(C)[C@H]1C(=O)CO [desoximetasone] | 772 |
| Clc1ccccc1C(c1ccccc1)(c1ccccc1)n1ccnc1 [clotrimazole] | 0 |
| CNC[C@H](O)c1cccc(O)c1 [phenylephrine] | 3950 |
| Cl.Clc1ccccc1CN1CCc2sccc2C1 [ticlopidine hydrochloride] | 663 |
| Cc1onc(-c2ccccc2)c1-c1ccc(S(N)(=O)=O)cc1 [valdecoxib] | 3610 |
| COc1ccc([C@@H]2Sc3ccccc3N(CCN(C)C)C(=O)[C@@H]2OC(C)=O)cc1 [diltiazem] | 2070 |
| NC(=O)OCC(COC(N)=O)c1ccccc1 [felbamate] | 5470 |

| SMILES | mean motility score |
| --- | --- |
| COc1ccc(C(Cl)=C(c2ccc(OC)cc2)c2ccc(OC)cc2)cc1 [chlorotrianisene] | 2530 |
| CN1CCc2cccc3c2[C@H]1Cc1ccc(O)c(O)c1-3 [apomorphine] | 2320 |
| Cc1nnc(SCC2=C(C(=O)[O-])N3C(=O)[C@@H](NC(=O)Cn4cnnn4)[C@H]3SC2)s1.[Na+] [cefazolin sodium] | 1680 |
| NC(CO)(CO)CO [tromethamine] | 2770 |
| Cc1nc(O)c(C#N)cc1-c1ccncc1 [milrinone] | 4250 |
| Cl.O=C1CC2(CCCC2)CC(=O)N1CCCCN1CCN(c2ncccn2)CC1 [buspirone hydrochloride] | 4250 |
| CC(N/C(=N/C#N)Nc1ccncc1)C(C)(C)C.O (configuration not stated) [pinacidil monohydrate] | 2490 |
| Nc1ncnc2c1ncn2[C@@H]1O[C@H](CO)[C@@H](O)[C@H]1O [adenosine] | 3520 |
| NCC[C@H](O)C(=O)N[C@@H]1C[C@H](N)[C@@H](O[C@H]2O[C@H](CN)[C@@H](O)[C@H](O)[C@H]2O)[C@H](O)[C@H]1O[C@H]1O[C@H](CO)[C@@H](O)[C@H](N)[C@H]1O.O=S(=O)(O)O [amikacin sulfate] | 3880 |
| CCOC(=O)[C@H](CCc1ccccc1)N[C@@H](C)C(=O)N1Cc2cc(OC)c(OC)cc2C[C@H]1C(=O)O.Cl [moexipril hydrochloride] | 3680 |
| CN(C)CCc1c[nH]c2ccc(C[C@H]3COC(=O)N3)cc12 [zolmitriptan] | 3180 |
| CN(C)C/C=C/C(=O)Nc1cc2c(Nc3ccc(F)c(Cl)c3)ncnc2cc1O[C@H]1CCOC1 [afatinib] | 0 |
| C#CCN(C)Cc1ccccc1 [pargyline] | 2290 |
| O=C1NCCN1CCN1CCC(c2cn(-c3ccc(F)cc3)c3ccc(Cl)cc23)CC1 [sertindole] | 0 |
| CC(=O)OC[C@H]1O[C@@H](n2ncc(=O)[nH]c2=O)[C@H](OC(C)=O)[C@@H]1OC(C)=O [azaribine] | 3970 |
| COC1=C(OC)C(=O)C(C/C=C(\C)CC/C=C(\C)CC/C=C(\C)CC/C=C(\C)CC/C=C(\C)CC/C=C(\C)CC/C=C(\C)CC/C=C(\C)CC/C=C(\C)CCC=C(C)C)=C(C)C1=O [ubidecarenone] | 2770 |

— the supplement of paper PMC10503962
